Only some compounds are listed: those with a hit (about 11% of all), similar ones and a draw of the others.
ALDH1A1 block: blocks purified human ALDH1A1 activity; Potency, µM (titrated, usually from 75.3 µM), for inactives: top-dose activity, negative = inhibition, most hits filed as inhibitors; Purified ALDH1A1, NADH fluorescence, propionaldehyde substrate; hit rate 7.3% among 220,000;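 further: potency means the concentration at half of the fitted maximal effect; plate controls were no enzyme wells and a reference inhibitor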
IMPase Li inh: IMPase inhibition in cells with lithium potentiation | CHO-M1 cells, IP1 TR-FRET (IP-One), carbachol + lithium | Potency, µM (series often up to 59.4 µM), inactives show at the highest dose activity, negative = IMPase inhibition, most hits filed as inhibitors | hit rate 0.35% among 210,000; active means well fitted curve in the direction sought with a large enough effect; inconclusive means small, poorly fitted or top-dose-only effect, or another doubt; inactive means no such curve, though single readings can be large; an effect the other way counts as inactive or inconclusive;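 further: IP1 builds up when IMPase is blocked and the TR-FRET signal falls; potency means the concentration at half of the fitted maximal effect; plate controls were basal vehicle for no effect and high inhibitor control for full effect; nearly all actives have a fitted effect of over 50% in size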
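CHO cells stably expressing M1 receptor (2000/well) were cultured 16–30 h, then exposed to compounds with a small lithium addition for 30 min at 37C. IP1 was measured by TR-FRET competition; AC50 from Hill fits.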
IMPase inh: IMPase inhibition in cells. CHO-M1 cells, IP1 accumulation, HTRF TR-FRET ratio. inhibition (IP1 accumulation), % at 46.1 µM. AID 901. 120,000 tested, under 10 active; active means well fitted curve in the direction sought with a large enough effect in the signal ratio, not every such curve was filed as active; inconclusive means small, poorly fitted or top-dose-only effect, or a change in a side signal; inactive means no such curve, though single readings can be large or run the other way; the % refers to the signal ratio;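 further: cells stimulated with carbachol in lithium chloride buffer; plate controls were DMSO basal wells for no effect and reference inhibitor wells for full effect; higher means more IMPase inhibition seen as more IP1 and lower FRET ratio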
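Elevated IP1 in lysates lowers TR-FRET signal (665/620 ratio and 620 channel reported). Cells were CHO-M1, given carbachol (50 uM as added) plus 50mM LiCl, pH 7.4, 30 min, 37C; compounds titrated up to 46 uM; AC50 by Hill equation.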
HPGD inh: HPGD (human) dehydrogenase inhibition; Potency, µM, for inactives: at the top dose activity change, negative = inhibition, actives largely listed as inhibitors; P15428; hit rate 4.3% among 150,000; purified HPGD, NADH fluorescence kinetic, PGE2 substrate; further: potency means the concentration at half of the fitted maximal effect
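20 nM HPGD preincubated 15 min at room temperature with compound in 50 mM Tris-HCl pH 8, 0.01% Tween 20. Started with 1 mM NAD+ and 30 uM prostaglandin E2; NADH fluorescence (360/450 nm) read 5 times over 30-s intervals, last minus first.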
PNC inhibitor: blocks assembly of the perinucleolar compartment; activity change (PNC), negative = inhibition, % at 10 µM; hit rate 3.1% among 140,000; AID 2417; PC3M PTB-GFP, PNC prevalence imaging, 16 h; hits give low values;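 active means readout at or below -70, meaning at least 70% loss of cells showing the perinucleolar compartment, a nuclear body marking cancer cells; inconclusive means readout between -30 and a set limit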;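 further: plate controls were DMSO wells for no effect and camptothecin positive control wells for full effect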
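Compounds are pinned in duplicate onto adhered PC3M cells stably expressing GFP-tagged PTB and incubated 16 h at 37 C. Cells are then fixed, nuclei stained with Hoechst, and PNC-positive cells counted.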
12-hLO inh: blocks human 12-lipoxygenase activity. AID 1452. Potency, µM (series often up to 57.1 µM), for the others: top-dose activity change, negative = inhibition, actives largely listed as inhibitors. hit rate 0.12% among 150,000. P18054. purified 12-hLO, xylenol orange hydroperoxide absorbance; active means well fitted curve in the direction sought with a large enough effect; inconclusive means small, poorly fitted or top-dose-only effect, or another doubt; inactive means no such curve, though single readings can be large; an effect the other way counts as inactive or inconclusive; further: potency means the concentration at half of the fitted maximal effect; nearly all actives have a fitted effect of over 55% in size
Target sequence (P18054 whole entry, looked up): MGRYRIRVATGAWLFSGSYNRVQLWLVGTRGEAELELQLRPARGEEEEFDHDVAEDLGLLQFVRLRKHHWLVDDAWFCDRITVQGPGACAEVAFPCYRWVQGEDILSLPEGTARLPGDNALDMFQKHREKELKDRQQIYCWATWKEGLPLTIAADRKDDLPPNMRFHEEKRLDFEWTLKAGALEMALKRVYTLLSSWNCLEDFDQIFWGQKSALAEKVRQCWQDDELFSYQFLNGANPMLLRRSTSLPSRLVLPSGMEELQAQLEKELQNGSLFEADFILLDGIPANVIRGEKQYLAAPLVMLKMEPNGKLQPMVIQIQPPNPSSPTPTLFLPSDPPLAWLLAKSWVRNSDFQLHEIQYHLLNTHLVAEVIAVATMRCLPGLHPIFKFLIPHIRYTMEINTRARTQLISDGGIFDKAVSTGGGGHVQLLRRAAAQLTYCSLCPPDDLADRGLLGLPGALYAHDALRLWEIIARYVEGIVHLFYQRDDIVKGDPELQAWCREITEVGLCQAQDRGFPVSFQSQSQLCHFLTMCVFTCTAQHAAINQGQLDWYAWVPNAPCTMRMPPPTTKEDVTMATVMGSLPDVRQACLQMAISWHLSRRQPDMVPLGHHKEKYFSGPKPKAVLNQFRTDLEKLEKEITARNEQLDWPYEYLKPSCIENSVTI
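Hydroperoxide formation by human 12-lipoxygenase from 40 uM arachidonic acid was followed colorimetrically via ferric-xylenol orange complex, using the 573/405 nm absorbance ratio. Enzyme concentration was 150 nM, with 30 min reaction at room temperature.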
Active calls of the source: *; u = inconclusive; x = no result given; [ ] = dose if it differs, or a comment. Unless noted, the call rests on the fitted dose curve; in most records, active means well fitted inhibition curve with a large enough effect (not every such curve was filed as active); inconclusive means small, poorly fitted or top-dose-only effect, or another doubt; inactive means no such curve, though single readings can be large or run the other way. Unless noted, on the % scale 0 is the no-effect control and ±100 the full control effect.

SMILES | ALDH1A1 block | IMPase Li inh | IMPase inh | HPGD inh | PNC inhibitor | 12-hLO inh
CC(C(=O)OCC(=O)Nc1ccc2c(c1)OCO2)N1C(=O)c2ccccc2C1=O (stereo not drawn) | 7.08µM* | 61.4%[38.3 µM] | 9.0 | -18.8% | 35.7 | -29.6%
CN(C)S(=O)(=O)c1cc(NC(=O)COC(=O)CCSc2ccc(Cl)cc2)ccc1Cl | u | -4.2% | x | -13.3% | -87.9* | -1.7%
CC/C=C\C/C=C\C/C=C\C/C=C\C/C=C\C/C=C\CCC(=O)NCCO | u | 13.9% | x | -5.6% | x | -3.0%
CCN(CC)C(=O)CSc1nc2ccc(NC(=O)CSc3nnc(COc4ccccc4C)n3C)cc2s1 | u | -4.1%[38.3 µM] | 7.4 | 20µM* | 61.4 | 1.6%
CCOC(=O)C(=O)/C(=C\N(C)C)c1onc(-c2ccccc2Cl)c1C(=O)OC | u | 2.7%[38.3 µM] | 0.4[1.84 µM] | 14.1µM* | u | 0.3%
Cc1sc2ncnc(SC(C)C(=O)N3c4ccccc4Sc4ccccc43)c2c1C (stereo not drawn) | -1.0% | -2.6% | 6.8 | -16.3% | u | -1.9%
COc1ccccc1-c1cncnc1NCc1cccs1 | 13.9% | -4.6% | x | x | x | x
CCCCCCCCCCC/C=C\C(C)(C)/C=C\CCCC(=O)O | -11.8% | 4.1% | 1.0 | -4.5% | x | 1.4%
O=C(C#Cc1cccc([N+](=O)[O-])c1)c1ccccc1 | 3.55µM* | 44.1%[38.3 µM] | -5.0 | -15.9% | u | -24.6%
COc1ccccc1N1C(=O)CC(Sc2nc(C)cc(C)n2)C1=O (stereo not drawn) | 8.8% | 26.8%[38.3 µM] | -7.4 | 0.9% | 12.0 | -6.4%
Cc1cc(C)cc(Oc2ccc(NC(=O)C3CC=CCC3C(=O)O)cc2)c1 (stereo not drawn) | 2.82µM* | 1.6% | x | x | x | x
CN(C)c1ccc(/C=N/NC(=O)c2ccccc2)cc1 | u | 8.3% | x | x | x | x
CCOC(=O)C1(C)C=C(Nc2ccc(C(=O)O)cc2)C(=O)N1c1ccc(C(=O)O)cc1 (stereo not drawn) | x | x | 1.1 | x | x | x
CCSc1ccc(-c2ccco2)nn1 | u | -1.8% | x | x | x | x
Cc1c(C(=O)O)sc2ncnc(N3CCCCC3C)c12 (stereo not drawn) | 2.2% | 5.62µM* | u | 17.8µM* | u | 8.1%
c1ccc(CSc2ncnc3c2cnn3-c2ccccc2)cc1 | u | 1.5% | x | 25.1µM* | -10.8 | 0.5%
COC(=O)/C=c1/sc2nc3ccccc3n2c1=O | 10µM* | 0.1%[38.3 µM] | -1.9 | 7.94µM* | -24.5 | 5.6%
O=S(=O)(NCc1ccco1)c1cnc(Cl)c(Br)c1 | 22.4µM* | 8.8% | x | -14.0% | -3.4 | 0.5%
O=C(C(=O)N1CCc2ccccc2C1)c1cn(CC(=O)N2CCOCC2)c2ccccc12 | -4.8% | -6.7% | 6.0 | -12.8% | -19.8 | 2.0%
CNc1nnc(-c2ccc(N(C)C)cc2)s1 | u | -5.7% | x | u | -95.2* | -1.9%
COc1ccc(Oc2ncc3nc(C)c(=O)n(C4CC4)c3n2)cc1 | 1.0% | 7.7% | x | -9.7% | x | 2.0%
Cn1cccc1C(=O)N1CCC[C@@]2(CCN(c3ncccn3)C2)C1 | -12.9% | 15.2% | x | -11.4% | x | 1.1%
COc1cccc(C2=CC(c3cccc(OC)c3OC(F)F)n3nnnc3N2)c1 (stereo not drawn) | -1.6% | 17.1%[38.3 µM] | 0.1 | -16.9% | 18.5 | 5.6%
CCCCN1CSC(=S)N(Cc2ccccc2)C1 | 3.55µM* | 1.2% | x | -20.9% | x | 3.1%[11.4 µM]
NC(=O)CSc1cn(Cc2ccccc2)c2ccccc12 | 7.94µM* | -2.0% | x | x | x | x
SMILES | ALDH1A1 block | IMPase Li inh | IMPase inh | HPGD inh | PNC inhibitor | 12-hLO inh
CC(C)CNC(=O)CCCc1ccccc1 | -4.6% | 22.3%[38.3 µM] | 4.4 | 14.1µM* | 11.9 | -7.2%
COc1ccc(CSc2nnc(C)n2N)cc1[N+](=O)[O-] | 12.6µM* | 5.9% | x | x | x | x
Cc1ccc(CNC(=O)CSc2ccc(-c3ccco3)nn2)cc1 | 14.1µM* | -0.3% | -10.4 | -24.4% | 18.2 | 0.2%
O=c1oc2ccccc2c(Nc2ccccc2)c1[N+](=O)[O-] | u | -1.7% | -5.1 | -10.2% | -16.1 | 7.0%
Cc1ccc(S(=O)(=O)Cn2nnnc2C(C)N2CCN(C(=O)c3ccco3)CC2)cc1 (stereo not drawn) | 25.1µM* | -4.4%[38.3 µM] | 8.6 | -4.8% | -1.9 | -6.6%
CN(C)C(=S)c1ccccc1 | 7.08µM* | x | x | x | x | x
N#CC1=C(N)OC2=C(C(=O)CCC2)C1c1cccs1 (stereo not drawn) | -2.1% | -1.3% | x | x | x | x
CCN1C(=O)c2cccc3c(S(=O)(=O)N(C(=O)c4cccnc4)c4ccc(OC)cc4)ccc1c23 | u | 6.2% | x | u | u | 3.1%
COc1ccc2c(c1)O[C@H](c1ccc3c(c1)OCO3)[C@@H](OC(=O)NS(=O)(=O)c1ccc(F)cc1)C2=O | 3.2% | 9.3% | x | -6.9% | x | x
Cc1ccc(NC(=O)c2sc3ccccc3c2Cl)cc1 | x | x | 3.2 | x | x | x
CC1(C)NC(=O)N(CCCCOc2ccc3c(c2)CCC3)C1=O | u | 0.4%[38.3 µM] | 2.1 | -8.5% | u | -4.9%
CCCCN1CNC(=S)N(Cc2ccccc2)C1 | 0.0% | -6.3% | -6.1 | -15.9% | -27.3 | -11.9%
COC(=O)N1CCC[C@@]2(CCN(c3ccncc3)C2)C1 | 1.8% | 6.6% | x | -1.1% | x | 3.1%
CCOC(=O)c1ccc(N2C(=O)CC(N3CCOCC3)C2=O)cc1 (stereo not drawn) | 25.1µM* | 13.2%[38.3 µM] | -0.7 | -3.5% | 36.6 | 0.3%
COC(=O)[C@@H]1CC[C@H](C)[C@@H](c2ccc(C)cc2)N1C(=O)c1ccc(/C=N\OC[C@@H](O)[C@H]2O[C@H]3OC(C)(C)O[C@H]3[C@@H]2O)cc1 | 6.4%[13.5 µM] | x | x | x | x | x
CCCOC(=O)c1c(NC(=O)C2CCCO2)sc(C(=O)OC)c1C (stereo not drawn) | 2µM* | 14.1% | x | 10µM* | 0.0 | -3.3%
CC(=O)Nc1ccc(N/C=C/C(=O)c2ccco2)cc1 | 4.47µM* | 10.6%[38.3 µM] | 3.2 | 25.1µM* | u | -10.3%
O=C(c1cccc(Cl)c1)N1CCN(c2ccccn2)CC1 | u | 34.8%[38.3 µM] | 0.4 | -12.1% | 18.6 | -2.7%
COc1ccc(S(=O)(=O)N(C)c2ccc(OCC(=O)Nc3cc(C)on3)cc2)cc1 | u | -5.4%[38.3 µM] | -2.8 | -2.4% | -97.0* | -8.9%
C=CCn1c(=NC(=O)c2sc3ccccc3c2Cl)sc2cc(S(N)(=O)=O)ccc21 | u | 10µM* | x | -21.4% | 35.5 | -2.8%
CCCN(CCc1ccccc1)[C@H]1CCc2c(O)cccc2C1 | x | x | 10.3 | x | x | -7.9%
